Test results from the supplement of paper PMC7411054.
Counter-ions that a name gives are not always drawn.

Tested on: WPMY1-TP53BP1-CLTA
Assay: lowest phenotypically active concentration; higher = less potent
Conditions: treatment time: 24 h
Procedure, shortened: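 Fifteen reporter lines derived from A549, HepG2 and WPMY1 cells by gene editing, carrying BFP for segmentation plus GFP and RFP/FusionRed markers, were exposed to 0.3, 1, 3 or 9 µM for 24 h in four wells each and imaged live. Live-cell features from each well were normalised to solvent control wells. A well set counted as deviating when ≥3 of 4 wells lay beyond the 95th percentile of control Euclidean distances, and as reproducible when the median replicate Pearson correlation exceeded the 95th percentile of non-replicates. Phenotypic activity was assigned only when both criteria were met.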

SMILES | lowest phenotypically active concentration [µM]
Nc1nc(Cl)nc2c1ncn2[C@@H]1O[C@H](CO)[C@@H](O)[C@@H]1F [clofarabine] | ≤ 0.3
Cc1nc(Nc2ncc(C(=O)Nc3c(C)cccc3Cl)s2)cc(N2CCN(CCO)CC2)n1 [dasatinib] | ≤ 0.3
O=C(NCc1cccc(O)c1)Nc1nc(-c2ccncc2)cs1 [RKI 1447 dihydrochloride] | ≤ 0.3
CC(C)n1nc(-c2cc3cc(O)ccc3[nH]2)c2c(N)ncnc21 | 1
COc1ccc(-c2ccc3ncc4c(c3c2)n(-c2ccc(N3CCNCC3)c(C(F)(F)F)c2)c(=O)n4C)cn1 | ≤ 0.3
CC(C)(C)c1cnc(CSc2cnc(NC(=O)C3CCNCC3)s2)o1 | ≤ 0.3
O=C(O)c1ccc(Nc2ncc3c(n2)-c2ccc(Cl)cc2C(c2c(F)cccc2F)=NC3)cc1 | ≤ 0.3
COc1ccc(S(=O)(=O)N(C(C)=O)c2ccccc2/C=C/c2cc[n+]([O-])cc2)cc1 | 3
CC(C)(C)Nc1nc(Nc2ccc(C(N)=O)cc2)cc(N)c1C#N | 3
Nc1cccc(-c2cc3c(Oc4cccc(O)c4)ncnc3[nH]2)c1 | 3
c1ccc2c(c1)Cc1c(Nc3ccc4c(c3)OCCO4)n[nH]c1-2 | 3
Cc1c(NC(=O)OC[C@@H]2COCCN2)cn2ncnc(Nc3ccc4c(cnn4Cc4cccc(F)c4)c3)c12 | 9
CCC(=O)N1CCN(c2ccc(-n3c(=O)ccc4cnc5ccc(-c6cnc7ccccc7c6)cc5c43)cc2C(F)(F)F)CC1 [Torin 1] | ≤ 0.3
COc1c(Nc2cc(C)[nH]n2)nc(Sc2ccc(S(=O)(=O)Cc3cccc([N+](=O)[O-])c3F)cc2F)nc1N1CCOCC1 [Centrinone] | 3
